ALDH1A1 inh: qHTS Assay for Inhibitors of Aldehyde Dehydrogenase 1 (ALDH1A1) | Purified ALDH1A1, NADH fluorescence, propionaldehyde substrate | Potency, µM (series often up to 75.3 µM), without a hit: at the highest dose activity, negative = inhibition, most hits filed as inhibitors | 220,000 compounds, 7.3% hits | AID 1030, 2008 | Aldehyde dehydrogenase 1A1 (Homo sapiens), P00352; active = well fitted inhibition curve with a large enough effect, not every such curve was filed as active; inconclusive = small, poorly fitted or top-dose-only effect, or another doubt; inactive = no such curve, though single readings can be large or run the other way;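 note: plate controls were no enzyme wells and a reference inhibitor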
Sfp inh: qHTS Assay for Inhibitors of Bacillus subtilis Sfp phosphopantetheinyl transferase (PPTase). 4'-phosphopantetheinyl transferase ffp (Bacillus subtilis), Q9F4F7. Biochemical Sfp PPTase activity, qHTS. Potency, µM, for the others: largest response in the series, negative = inhibition, actives largely listed as inhibitors. 310,000 compounds, 3.5% hits;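 note: the enzyme is Sfp with the accession as filed and its product quenches rhodamine fluorescence; 0% = enzyme reaction without inhibitor and -100% = no enzyme wells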
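Fluorescence-quenching assay: 15 nM Sfp-PPTase preincubated 15 min at room temperature with compound, then 5 uM rhodamine-CoA and 12.5 uM BHQ-2-labelled YbbR peptide added. Fluorescence (ex 525/em 598 nm) read at start and after 30 min; difference gives rate.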
RORg inh: qHTS for inhibitors of ROR gamma transcriptional activity | Drosophila S2 Gal4-RORgamma UAS-luciferase reporter, 20 h | Potency, µM (titrated, usually from 53.6 µM), for the others: top-dose activity change, negative = inhibition, most hits filed as inhibitors | 310,000 compounds, 5.4% hits; note: nearly all actives have a fitted effect of over 60% in size
Target sequence (P51450 whole entry, looked up, the tested form may be a part): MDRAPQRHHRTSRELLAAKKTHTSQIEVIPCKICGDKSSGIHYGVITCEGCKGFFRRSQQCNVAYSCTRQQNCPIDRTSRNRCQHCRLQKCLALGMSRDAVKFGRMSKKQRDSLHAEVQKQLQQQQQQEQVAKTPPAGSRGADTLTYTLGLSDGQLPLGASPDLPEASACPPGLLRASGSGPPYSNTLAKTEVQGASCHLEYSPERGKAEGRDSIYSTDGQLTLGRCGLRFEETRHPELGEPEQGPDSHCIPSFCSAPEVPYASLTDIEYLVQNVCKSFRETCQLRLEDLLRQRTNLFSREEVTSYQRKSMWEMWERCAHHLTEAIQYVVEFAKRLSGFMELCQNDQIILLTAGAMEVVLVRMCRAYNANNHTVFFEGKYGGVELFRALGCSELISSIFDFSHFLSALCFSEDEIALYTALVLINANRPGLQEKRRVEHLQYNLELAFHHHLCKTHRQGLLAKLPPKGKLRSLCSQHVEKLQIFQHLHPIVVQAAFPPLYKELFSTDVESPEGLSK
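Stable Schneider cell line, Gal4 DNA-binding domain fused to ROR gamma, UAS-luciferase. Cmpd 1 hr RT → CuSO4 700 uM final → 20 hr RT → luciferase reagent 10 min → luminescence.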
VP16 counter: VP16 counterscreen qHTS for inhibitors of ROR gamma transcriptional activity | 310,000 compounds, 3.5% hits | Potency, µM (doses to about 53.6 µM), without a hit: top-dose activity, negative = inhibition, hits mostly inhibitors | Drosophila S2 Gal4-VP16 UAS-luciferase, luminescence, 20 h | AID 2546, 2010;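 note: Gal4-VP16 expression switched on by copper sulfate through the metallothionein promoter; nearly all actives have a fitted effect of over 50% in size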
PLK1 PBD inh: qHTS for Inhibitors of PLK1-PDB (polo-like kinase 1 - polo-box domain): Primary Screen; Serine/threonine-protein kinase PLK1 (Homo sapiens), P53350; Plk1 PBD binding of FITC phosphopeptide, fluorescence polarization; Potency, µM, without a hit: max response, negative = inhibition, hits mostly inhibitors; 360,000 compounds, 2.8% hits; note: series mostly up to about 57 µM; nearly all actives have a fitted effect of over 65% in size
Active calls of the source: *; ? = inconclusive; . = no result given; [ ] = another dose, or the depositor's remark. Sampled rows, rich in hits. Any-hit rate of the full collection: about 12%. Unless noted, calls come from the whole dose curve; as a rule, active = well fitted curve in the direction sought with a large enough effect; inconclusive = small, poorly fitted or top-dose-only effect, or another doubt; inactive = no such curve, though single readings can be large; an effect the other way counts as inactive or inconclusive. Unless noted, % is set by controls: 0 for no effect and ±100 for the full control effect; potency is the fitted concentration of half-maximal effect.

SMILES	ALDH1A1 inh	Sfp inh	RORg inh	VP16 counter	PLK1 PBD inh
COCCCNC(=S)N(Cc1ccccc1)Cc1ccccc1	?	2%	16µM*	?	-7%
CCn1c(COc2ccccc2)nnc1SCC(=O)CC(=O)Nc1ccccc1OC	0%	-9%	?	22µM*	-8%
CCOc1cc(/C=C2/C(=O)ON=C2C)cc(Br)c1O	.	-28%	?	?	5%
CCCNC(=O)C(Cc1ccc(OC)cc1)NC(=O)c1ccc(Cl)cc1 (stereo not drawn)	.	.	.	.	3%
COc1ccccc1NC(=O)c1ccccc1NC(=O)c1cc(Cl)ccc1NC(=O)c1ccco1	206%	16µM*	0%	-9%	-5%
O=C(NC(=S)NCCc1ccccc1)c1cccc(Cl)c1	.	7%	13µM*	18µM*	-14%
CCOC(=O)C1CCCN(C(=O)Cn2nc(C)n3c(cc4c(OC)cccc43)c2=O)C1 (stereo not drawn)	.	12%	-21%	-4%	27µM*
O=S1(=O)C[C@H](N2CC[C@@H](O)C2)[C@@H](COCc2ccccc2)N1	.	.	.	.	-10%
C#C[C@@]1(O)CC[C@@H]2[C@@H]3CCC4=CC(=O)CC[C@@H]4[C@H]3CC[C@]21CC	-9%[20.9 µM]	23%	2%[16.9 µM]	4%[17 µM]	.
O=C(CSc1ccc(-c2ccco2)nn1)c1cccc([N+](=O)[O-])c1	22µM*	14µM*	3%	3%	-24%
CCOC(=O)c1ccc(N2C(=O)C3CCCN3C2=S)cc1 (stereo not drawn)	.	.	.	.	12µM*
Brc1ccc(-c2cn3nc4c(nc3n2)CCCC4)cc1	?	?	?	?	-25%
CC(=O)Nc1cc(-c2ccncc2)cn2c(-c3ccccc3)cnc12	.	.	.	.	-5%
Cc1ncc(CO)c(/C=N/NC(=O)c2cc3c(s2)CCCC3)c1O	?	3%	10µM*	4%	-4%
Clc1ccc(Cc2nn3c(Cn4nnc5ccccc54)nnc3s2)cc1	22µM*	28µM*	?	-11%	27µM*
O=C(NC(c1ccc(-c2ccccc2)cc1)c1cnccn1)C1CCN(Cc2ccc3c(c2)OCO3)CC1 (stereo not drawn)	.	.	.	.	5%
O=[N+]([O-])c1ccc(/C=N/n2cn[nH]c2=S)cc1	6%	-24%	13µM*	?	-8%
CCn1c(O)c(N=Nc2ccc3ccccc3n2)c2ccccc21	.	22µM*	?	3%	-23%
CN(C)c1ncc2nc(-c3ccccc3)c(=O)n(-c3ccccc3)c2n1	?	33%	-26%	-12%	.
COc1cccc2cc(C(=O)NCCc3ccccc3)c(=O)oc12	.	2%	3%	7%	-5%
CC(C)(C)c1cc[n+](-c2[nH]c(=O)sc2/C=N/NC([S-])=Nc2ccccc2)cc1	25µM*	35µM*	4%	22%	?
Cc1nn(C)c(C(=O)Sc2cccc(Cl)c2)c1[N+](=O)[O-]	.	-29%	-9%	-4%	4.2µM*
COc1ccc2[nH]c(=O)c3c(c2c1)OC(C)(C)C=C3	-7%	-20%	-12%	25µM*	-13%
CCCCOc1ncnc2c1[nH]c1ccc(C)cc12	-2%	25%	-24%	10µM*	3%
CC(C)Cn1c(-c2cccc(S(=O)(=O)N3CCOCC3)c2)n[nH]c1=S	.	.	.	.	-1%
SMILES	ALDH1A1 inh	Sfp inh	RORg inh	VP16 counter	PLK1 PBD inh
NC(=O)c1c(NC(=O)c2cccnc2)sc2c1CCCC2	?	-7%	39%	1%	-11%
S=c1[nH]nc(COc2ccc3ccccc3c2)o1	3.5µM*	0%	?	4µM*	?
COc1ccccc1NS(=O)(=O)c1cc(NC(=O)c2ccccc2C)ccc1N1CCOCC1	.	.	.	.	-2%
Cc1cn([C@H]2C[C@H](O)[C@@H](COC(N)=O)O2)c(=O)[nH]c1=O	19%[13.5 µM]	.	.	.	.
COc1cc(/C=N/NC(=O)c2ccc(C)nc2)cc([N+](=O)[O-])c1O	-4%	-13%	?	-9%	-14%
COc1ccc2[nH]cc(CCNc3cc(-c4ccccc4OC)ncn3)c2c1	6%	-25%	10%	-8%	.
COc1cccc(Cn2c(=O)c(-c3ccc(Cl)cc3)nc3cnc(N(C)C)nc32)c1	?	23%	6%	4%	.
Nc1nnnn1CC(=O)N/N=C/c1ccccn1	1%	35µM*	5%	-11%	1%
O=C(Nc1cccc(S(=O)(=O)N2CCCC2)c1)[C@H]1C[C@H](O)[C@@H](CO)O1	.	.	.	.	-11%
CC(C)(C)OC(=O)NCCCCC1=CC2=CC(=O)C(C)(OC(=O)C3CCCC3)C(=O)C2=CO1 (stereo not drawn)	17%	-10%	-1%	-16%	.
CCCn1c(SCC(=O)N2CC(=O)Nc3ccccc32)n[nH]c1=O	.	.	.	.	2%
Cc1cc(=O)nc2c3ccccc3n(CC(=O)NCCCN3CCOCC3)n12	.	15%	?	?	19µM*
Cc1ccc(/C=C/C(=O)Nc2nc3ccccc3[nH]2)cc1	10%	-7%	5.6µM*	?	7%
CC(C)(C)OC(=O)N[C@@H](Cc1ccccc1)c1nnc(SCC(N)=O)o1	.	10%	1%	-10%	-9%
Cc1sc2nc(SCC(=O)Nc3c(C)n(C)n(-c4ccccc4)c3=O)n(C)c(=O)c2c1C	?	50µM*	25%	-15%	-15%
Cc1cccc(C)c1NC1=NC(=S)N(c2ccc(C(=O)O)cc2)C12CCCCC2	2%	15%	20%	2%	-12%
COc1ccccc1/C=N/NC(=S)NCc1ccco1	.	20%	2µM*	11µM*	-9%
CC(=O)c1ccc(NC(=O)C2C3C=CC(O3)C2C(=O)O)cc1 (stereo not drawn)	.	11%	-7%	-4%	5%
CC(NC(=O)Nc1ccc([N+](=O)[O-])cc1)C(c1ccccc1)N1CCOCC1 (stereo not drawn)	2.5µM*	?	38%	-3%	-13%
CN(C)C(=O)c1ccc(-c2cncnc2-n2ccnc2)cc1	-4%	6%	-1%	-1%	.
Cc1oc(C(C)(C)C)cc1C(=O)Nc1ccc(C(=O)O)cc1	3%	18%	?	5%	-8%
Cc1nc2cc(NC(=O)c3ccco3)ccc2n1C	.	13%	16µM*	?	2%

High-throughput results: PubChem, National Center for Advancing Translational Sciences (NCATS)
